According to the supplement of paper PMC7411054:

Assays:
Conditions in all cases: treatment time: 24 h
HepG2-ACTB-RAB5A [1] = experiment: lowest phenotypically active concentration; higher = less potent
Summary of the method: (§1)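 Fifteen gene-edited A549, HepG2 and WPMY1 reporter lines (BFP segmentation plus GFP and RFP/FusionRed markers) were treated at 0.3, 1, 3 or 9 µM for 24 h, four wells each, then imaged live. Live-cell features per well were normalised to DMSO control wells. Deviation required ≥3 of 4 wells beyond the 95th percentile of DMSO Euclidean distances, and reproducibility required median replicate Pearson correlation above the 95th percentile of non-replicates. Phenotypic activity needed both criteria.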

HepG2-CANX-COX4 [2] = experiment: as above
Summary of the method: as §1

HepG2-GM130-SQSTM1 [3] = experiment: as above
Summary of the method: as §1

WPMY1-GM130-SQSTM1 [4] = experiment: as above
Summary of the method: as §1

WPMY1-TP53BP1-CLTA [5] = experiment: as above
Summary of the method: as §1

A549-ACTB-RAB5A = experiment: phenotypically active (imaging signature differs from DMSO and reproducible) at any of 0.3-9 uM (binary (1 = active, 0 = inactive)); higher = active
Summary of the method: as §1

A549-CANX-COX4 = experiment: as above
Summary of the method: as §1

A549-GM130-SQSTM1 = experiment: as above
Summary of the method: as §1

A549-TP53BP1-CLTA = experiment: as above
Summary of the method: as §1

A549-TUBA1B-RELA = experiment: as above
Summary of the method: as §1

HepG2-ACTB-RAB5A [6] = experiment: as above
Summary of the method: as §1

HepG2-CANX-COX4 [7] = experiment: as above
Summary of the method: as §1

HepG2-GM130-SQSTM1 [8] = experiment: as above
Summary of the method: as §1

HepG2-TP53BP1-CLTA = experiment: as above
Summary of the method: as §1

HepG2-TUBA1B-RELA = experiment: as above
Summary of the method: as §1

WPMY1-ACTB-RAB5A = experiment: as above
Summary of the method: as §1

WPMY1-CANX-COX4 = experiment: as above
Summary of the method: as §1

WPMY1-GM130-SQSTM1 [9] = experiment: as above
Summary of the method: as §1

WPMY1-TP53BP1-CLTA [10] = experiment: as above
Summary of the method: as §1

WPMY1-TUBA1B-RELA = experiment: as above
Summary of the method: as §1

Row | SMILES | lowest phenotypically active concentration (HepG2-ACTB-RAB5A [1]) [µM] | lowest phenotypically active concentration (HepG2-CANX-COX4 [2]) [µM] | lowest phenotypically active concentration (HepG2-GM130-SQSTM1 [3]) [µM] | lowest phenotypically active concentration (WPMY1-GM130-SQSTM1 [4]) [µM] | lowest phenotypically active concentration (WPMY1-TP53BP1-CLTA [5]) [µM] | phenotypically active (A549-ACTB-RAB5A) | phenotypically active (A549-CANX-COX4) | phenotypically active (A549-GM130-SQSTM1) | phenotypically active (A549-TP53BP1-CLTA) | phenotypically active (A549-TUBA1B-RELA) | phenotypically active (HepG2-ACTB-RAB5A [6]) | phenotypically active (HepG2-CANX-COX4 [7]) | phenotypically active (HepG2-GM130-SQSTM1 [8]) | phenotypically active (HepG2-TP53BP1-CLTA) | phenotypically active (HepG2-TUBA1B-RELA) | phenotypically active (WPMY1-ACTB-RAB5A) | phenotypically active (WPMY1-CANX-COX4) | phenotypically active (WPMY1-GM130-SQSTM1 [9]) | phenotypically active (WPMY1-TP53BP1-CLTA [10]) | phenotypically active (WPMY1-TUBA1B-RELA)
1 | C[C@@]1(CO)[C@H](O)CC[C@@]2(C)[C@H]1CC[C@H]1C[C@@H]3C[C@@]12CC[C@]3(O)CO [Aphidicolin] | ≤ 0.3 | ≤ 0.3 | ≤ 0.3 | ≤ 0.3 | 1 | 1 (active) | 1 (active) | 1 (active) | 1 (active) | 1 (active) | 1 (active) | 1 (active) | 1 (active) | 1 (active) | 1 (active) | 1 (active) | 1 (active) | 1 (active) | 1 (active) | 1 (active)
2 | CC[C@@H](C(=O)[C@@H](C)[C@@H](O)[C@H](C)[C@@H]1O[C@@H]([C@@H](CC)C(=O)O)CC[C@@H]1C)[C@H]1O[C@]2(C=C[C@@H](O)[C@]3(CC[C@@](C)([C@H]4CC[C@](O)(CC)[C@H](C)O4)O3)O2)[C@H](C)C[C@@H]1C [Salinomycin Sodium] | 1 | 1 | 1 | ≤ 0.3 | ≤ 0.3 | 1 (active) | 1 (active) | 1 (active) | 1 (active) | 1 (active) | 1 (active) | 1 (active) | 1 (active) | 1 (active) | 1 (active) | 1 (active) | 1 (active) | 1 (active) | 1 (active) | 1 (active)
3 | C=C1[C@@H](O)C2C=CC[C@H](C)C(=O)[C@](C)(O)C=C[C@@H](OC(C)=O)[C@]23C(=O)N[C@H](Cc2ccccc2)[C@@H]3[C@@H]1C (some centres not stated) [Cytochalasin D] | ≤ 0.3 | ≤ 0.3 | ≤ 0.3 | ≤ 0.3 | ≤ 0.3 | 1 (active) | 1 (active) | 1 (active) | 1 (active) | 1 (active) | 1 (active) | 1 (active) | 1 (active) | 1 (active) | 1 (active) | 1 (active) | 1 (active) | 1 (active) | 1 (active) | 1 (active)
4 | C[C@H](CCC(=O)O)C[C@H](C)C[C@H](C)C(=O)/C=C(\O)[C@H](C)C[C@H](C)C/C=C/[C@@H](C)[C@@H](O)[C@@H](C)[C@@H](O)C[C@@H]1CC[C@@](C)([C@H]2CC[C@@](C)([C@@H](C)O)O2)O1 [Ionomycin free acid] | – | 9 | – | 9 | 9 | 0 (inactive) | 1 (active) | 0 (inactive) | 0 (inactive) | 0 (inactive) | 0 (inactive) | 1 (active) | 0 (inactive) | 0 (inactive) | 1 (active) | 1 (active) | 1 (active) | 1 (active) | 1 (active) | 0 (inactive)
5 | COc1ccc(C[C@H]2NC[C@H](O)[C@H]2OC(C)=O)cc1 [Anisomycin] | ≤ 0.3 | ≤ 0.3 | ≤ 0.3 | ≤ 0.3 | ≤ 0.3 | 1 (active) | 1 (active) | 1 (active) | 1 (active) | 1 (active) | 1 (active) | 1 (active) | 1 (active) | 1 (active) | 1 (active) | 1 (active) | 1 (active) | 1 (active) | 1 (active) | 1 (active)
6 | CCN1CCN(C(=O)Cc2ccc(Nc3ncc(F)c(Nc4ccc(C(=O)Nc5ccccc5Cl)cc4)n3)cc2)CC1 | 1 | 1 | 1 | – | 1 | 1 (active) | 1 (active) | 1 (active) | 1 (active) | 1 (active) | 1 (active) | 1 (active) | 1 (active) | 1 (active) | 1 (active) | 1 (active) | 0 (inactive) | 0 (inactive) | 1 (active) | 1 (active)
7 | C[C@]12CC[C@H]3[C@@H](CCC4=CC(=O)CC[C@@]43C)[C@@H]1CC[C@@H]2O [testosterone] | – | 3 | – | 9 | – | 0 (inactive) | 0 (inactive) | 0 (inactive) | 0 (inactive) | 0 (inactive) | 0 (inactive) | 1 (active) | 0 (inactive) | 0 (inactive) | 0 (inactive) | 0 (inactive) | 0 (inactive) | 1 (active) | 0 (inactive) | 0 (inactive)
8 | COc1cc2c(cc1O)C[C@H]1c3c(cc(O)c(OC)c3-2)CCN1C [Boldine] | 9 | – | – | 1 | – | 0 (inactive) | 0 (inactive) | 1 (active) | 0 (inactive) | 1 (active) | 1 (active) | 0 (inactive) | 0 (inactive) | 0 (inactive) | 0 (inactive) | 0 (inactive) | 0 (inactive) | 1 (active) | 0 (inactive) | 0 (inactive)
9 | C[C@H]1CC[C@@H]2N(C1)C[C@H]1[C@@H]3C[C@H]4[C@@H](CC(=O)[C@H]5C[C@@H](O)CC[C@@]54C)[C@@H]3CC[C@H]1[C@]2(C)O [Imperialine] | – | – | – | – | – | 0 (inactive) | 0 (inactive) | 0 (inactive) | 0 (inactive) | 0 (inactive) | 0 (inactive) | 0 (inactive) | 0 (inactive) | 0 (inactive) | 0 (inactive) | 1 (active) | 1 (active) | 0 (inactive) | 0 (inactive) | 0 (inactive)
10 | O=C1C=C2C=C[C@@H]3C[C@@]2(O1)[C@H]1CCCCN31 [Securinine] | – | – | 9 | – | – | 0 (inactive) | 0 (inactive) | 0 (inactive) | 0 (inactive) | 0 (inactive) | 0 (inactive) | 0 (inactive) | 1 (active) | 0 (inactive) | 0 (inactive) | 0 (inactive) | 0 (inactive) | 0 (inactive) | 0 (inactive) | 1 (active)
